PubChem BioAssay (NCI)
About 79,000 compounds went through this panel and 15% of them were active in at least one assay; those are over-represented in the sample as a whole. A number with no mark means an inactive call. Calls of active or inactive are those of the source. Rule as the data show it: active = growth inhibition above about 70%; inactive = the rest.

Legend:
[1] = NCI Yeast Anticancer Drug Screen. Data for the rad50 strain (AID 155);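 also: 0% = growth of vehicle-only cultures of the same strain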; details: S. cerevisiae rad50 strain growth inhibition; at 50.0 µM; stronger effect = higher value
Summary of the method: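 A DNA repair-deficient yeast mutant serves as the test organism; compound-induced growth inhibition is calculated against vehicle-treated cells.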

[2] = NCI Yeast Anticancer Drug Screen. Data for the mec2-1 strain (AID 157); details: S. cerevisiae mec2-1 strain, at 50.0 µM, stronger effect = higher value
Summary of the method: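 Mutant yeast (mec2-1) grown with compound; growth inhibition relative to vehicle control reported.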

[3] = NCI Yeast Anticancer Drug Screen. Data for the sgs1 mgt1 strain (AID 161);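 also: 0% = growth of cultures given vehicle only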; details: S. cerevisiae sgs1 mgt1 strain, at 50.0 µM, stronger effect = higher value
Summary of the method: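 Compounds are added to genetically altered yeast, and growth is compared with cultures given vehicle alone to give percent inhibition.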

[4] = NCI Yeast Anticancer Drug Screen. Data for the cln2 rad14 strain (AID 165);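 also: 0% = growth equal to vehicle treated cultures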; details: S. cerevisiae cln2 rad14 strain, at 50.0 µM, stronger effect = higher value
Summary of the method: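 Readout is yeast growth inhibition versus vehicle-treated controls, using a strain with cln2 and rad14 alterations exposed to compound.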

[5] = NCI Yeast Anticancer Drug Screen. Data for the bub3 strain (AID 167); details: S. cerevisiae bub3 mutant strain, at 50.0 µM, stronger effect = higher value
Summary of the method: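 Inhibition values come from growth of compound-treated mutant yeast normalised to vehicle-treated controls.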

[6] = NCI Yeast Anticancer Drug Screen. Data for the mlh1 rad18 strain (AID 175); details: S. cerevisiae mlh1 rad18 strain growth inhibition; at 50.0 µM; stronger effect = higher value
Summary of the method: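 Genetically defined yeast (DNA repair-deficient) exposed to compounds; growth inhibition determined relative to vehicle.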

SMILES	growth inhibition [1]	growth inhibition [2]	growth inhibition [3]	growth inhibition [4]	growth inhibition [5]	growth inhibition [6]
CC(=O)c1cccc(OC(=O)c2ccccc2)c1	23.5%	8.3%	35%	10.7%	45.1%	30.8%
N/N=C(\c1nc2ccc([N+](=O)[O-])cc2[nH]c1=O)C(O)c1ccc(Cl)c(Cl)c1 (stereo unspecified)	5.7%	-6.65%	-11.1%	-12.7%	22.3%	-6.6%
c1ccc(CSc2nn[nH]n2)cc1	-5.3%	-8.1%	-0.8%	-9.65%	-2.45%	-4.95%
CCC#CCN(CCC)CCC	-8.55%	7.1%	-10.7%	-41.1%	-17.9%	-18.9%
CSc1nc(NC2OC(COC(C)=O)C(OC(C)=O)C(OC(C)=O)C2OC(C)=O)c2c(n1)OCC2=O (stereo unspecified)	2.65%	-13.7%	-38%	28.2%	30.9%	18.1%
O=C1CC2(CCCC2)C(=O)N1c1cccc([N+](=O)[O-])c1	10.8%	5%	17.4%	11%	11.7%	-4.85%
N#C/C(=C/c1ccc(Cl)cc1)C(=O)O	6.35%	-2.35%	-13.3%	6.35%	-0.15%	21.1%
CC1=C(CO)C(=O)O[C@@H]([C@@H](C)[C@H]2CC[C@H]3[C@@H]4C[C@H]5O[C@]56[C@@H](O)C=CC(=O)[C@]6(C)[C@H]4CC[C@]23C)C1	86.2% (active)	89.2% (active)	86.5% (active)	83.3% (active)	89.7% (active)	85% (active)
O=c1c2ccccc2[nH]c2c(O)c3c(=O)c4ccccc4[nH]c3cc12	-8.6%	-2.05%	3.9%	-4.4%	3.15%	4.05%
CN1C(=O)CNS1(=O)=O	-1.45%	9.6%	-4.35%	-11.1%	4.6%	7.3%
CC1(C)O[C@H]2Cn3c(c(C#N)c4ccccc43)[C@H]2O1	11.2%	-38.4%	15.8%	-11.1%	42.1%	-21.2%
O=C(c1ccncc1)n1nc(-c2ccccc2)c(N=Nc2ccccc2[N+](=O)[O-])c1-c1ccccc1	-1.75%	-16.8%	-9.3%	1.65%	30.3%	1%
CCOC(=O)Cn1c(=O)c2nc(SC)sc2n(CC)c1=S	-21.8%	21.1%	-1.15%	-6.55%	9.45%	4%
N#Cc1nn(CCCl)c(=O)c2ccccc12	28.7%	17.9%	10%	12.2%	12.2%	15.4%
O=C(CO)c1ccc(-c2ccccc2)cc1	-8%	-12.4%	-19.1%	-12.7%	4.95%	16.2%
N#CCC1(O)c2ccccc2-c2ccccc21	-11.9%	7.45%	8%	-6.25%	1.4%	9.9%
CCCOC(=O)Nc1cccc(Cl)c1	49.5%	-8.7%	13.6%	-9.95%	-9.35%	12.4%
CC(=O)NC1=NN(C(C)=O)C(C)(c2ccccc2)S1=O (stereo unspecified)	9.65%	-1.25%	3.7%	10%	-3.95%	14.7%
Cn1nc2ccccc2cc1=O	20.7%	2.65%	-2.1%	14.2%	10.8%	14.9%
C=C1CN=C(Nc2ccc(Cl)cc2)S1	-11.1%	18.1%	-14.8%	17.2%	11.5%	-13.7%
COc1ccc(Cl)cc1NC(=O)Oc1cc2ccccc2cc1C(=O)Nc1ccccc1	-9.4%	-8.05%	-21.4%	-25.1%	-3.25%	-13.8%

SMILES	growth inhibition [1]	growth inhibition [2]	growth inhibition [3]	growth inhibition [4]	growth inhibition [5]	growth inhibition [6]
COC(=O)CCC(=O)NCC(=O)OCc1ccccc1	0.55%	-1.85%	-13.9%	3.05%	-11.8%	19.2%
O=C(O)CCc1cccc2ccccc12	30.1%	10.8%	32.7%	14.4%	3.35%	35.3%
CCOC(=O)C12CCCC1(O)N(NC(=O)OC(C)(C)C)C(C)=C2C(=O)OC (stereo unspecified)	-7.85%	15.1%	-2.6%	-43.2%	0.35%	-7.5%
Cn1c2ccccc2c2c3ccc[n+](C)c3ccc21	8%	-2.9%	8.7%	-57.5%	-0.1%	2.1%
CN1C(=O)c2ccccc2NC(=O)C12O[C@@H]2c1cccc(O)c1 (stereo partly specified)	9%	-0.55%	11.2%	8.9%	6.9%	8.05%
Oc1cccc2c(O)cccc12	0.55%	22.8%	26.4%	-9.55%	25.5%	32.8%
COc1ccc2nc3cccc([N+](=O)[O-])c3c(NCCC(=O)O)c2c1	56.1%	-18.9%	49.9%	26.8%	-5.25%	25.8%
O=C(c1nc2ccccc2[nH]1)N1CCN(c2ccccc2)CC1	2.95%	-1.55%	-9%	5.55%	1.35%	7.3%
O=C1O/C(=C2/OC(=O)c3ccccc32)c2ccccc21	-8.05%	-7.95%	-3.75%	-44%	14.5%	-0.65%
CCCCNC(=O)OCCN=c1c2ccccc2ccc2ccccc12	-25.6%	-31.4%	-9.95%	2.8%	-1.3%	-15.4%
O=c1[nH]c2cccccc-2c1-c1nc2ccccc2[nH]1	40.6%	15.2%	33.6%	19.5%	16.7%	8.95%
CCOC(=O)c1ccc(C(=N)N)cc1	8.4%	2.2%	11%	-15.2%	11.2%	5.55%
COc1ccc(OC)c2cc(C3(C)SCCCS3)ccc12	-9%	9.35%	19.2%	15.3%	13.2%	-12.2%
COc1ccc(C(C)=O)c(OC(C)=O)c1OC(C)=O	4.05%	0.95%	6.25%	10%	5.8%	17.2%
CCOC(=O)C(C(C)=O)C(NO)C(Cl)(Cl)Cl (stereo unspecified)	5.4%	13.6%	3.4%	17.1%	2.2%	-3.05%
CCCCCCCCCO	13.7%	-4.8%	19.9%	11.3%	12.8%	19.3%
CCCC(=O)Nc1cc(C(=O)O)cc([N+](=O)[O-])c1	2.05%	-15.6%	4.8%	-26.2%	22.5%	-4.45%
O=P(O)(O)OC1C(OP(=O)(O)O)C(OP(=O)(O)O)C(OP(=O)(O)O)C(OP(=O)(O)O)C1OP(=O)(O)O.[Cu+2] (stereo unspecified)	-18.1%	-18.8%	-14.7%	-10.9%	-9%	-19.4%
CCCSc1cc(Cl)c(C)cc1S(=O)(=O)n1cc[nH]c1=O	11.9%	7.3%	9.15%	5.75%	13.3%	35.7%
[N-]=[N+]=C(C(=O)N1CCCC1=O)S(=O)(=O)c1ccccc1	-17.3%	-12.4%	-17.9%	5.45%	-14.4%	2.45%
